A selection: hits, their analogues and other compounds. The true share with any hit is near 3.3%.
IMPase inh: membrane-permeable compound that blocks inositol monophosphatase. P97697. CHO-M1 cells, IP1 accumulation, HTRF TR-FRET ratio. inhibition (IP1 accumulation), % at 46.1 µM. 120,000 tested, under 10 active. AID 901; active = well fitted curve in the direction sought with a large enough effect in the signal ratio, not every such curve was filed as active; inconclusive = small, poorly fitted or top-dose-only effect, or a change in a side signal; inactive = no such curve, though single readings can be large or run the other way; the % refers to the signal ratio;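 note: cells stimulated with carbachol in lithium chloride buffer; plate controls were DMSO basal wells for no effect and reference inhibitor wells for full effect; higher means more IMPase inhibition seen as more IP1 and lower FRET ratio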
Target sequence (P97697 whole entry, looked up): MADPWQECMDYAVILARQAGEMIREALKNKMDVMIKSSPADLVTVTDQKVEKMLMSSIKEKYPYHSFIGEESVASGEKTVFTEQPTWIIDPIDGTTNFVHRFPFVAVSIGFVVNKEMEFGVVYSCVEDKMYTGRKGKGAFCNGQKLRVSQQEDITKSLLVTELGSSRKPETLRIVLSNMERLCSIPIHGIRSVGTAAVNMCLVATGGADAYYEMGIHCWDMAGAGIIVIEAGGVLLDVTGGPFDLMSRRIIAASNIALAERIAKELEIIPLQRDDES
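In this qHTS, compounds (final up to 46 uM) act on CHO-M1 cells that are then activated through the M1 receptor with carbachol, in pH 7.4 buffer containing 50 mM LiCl, for 30 min. IP1 accumulation is quantified by the IP-One immunoassay.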
NPSR antag: antagonists of human neuropeptide S receptor cAMP signaling | AID 1461 | Q6W5P4 | CHO-NPSR cells, cAMP TR-FRET, antagonist mode | Potency, µM (doses to about 38.3 µM), without a hit: at the highest dose activity change, negative = inhibition, actives largely listed as inhibitors | 1% of 220,000 active; note: potency is the fitted concentration of half-maximal effect; % is set by controls: 0 for no effect and ±100 for the full control effect; nearly all actives have a fitted effect of over 50% in size
Target sequence (Q6W5P4 whole entry, looked up): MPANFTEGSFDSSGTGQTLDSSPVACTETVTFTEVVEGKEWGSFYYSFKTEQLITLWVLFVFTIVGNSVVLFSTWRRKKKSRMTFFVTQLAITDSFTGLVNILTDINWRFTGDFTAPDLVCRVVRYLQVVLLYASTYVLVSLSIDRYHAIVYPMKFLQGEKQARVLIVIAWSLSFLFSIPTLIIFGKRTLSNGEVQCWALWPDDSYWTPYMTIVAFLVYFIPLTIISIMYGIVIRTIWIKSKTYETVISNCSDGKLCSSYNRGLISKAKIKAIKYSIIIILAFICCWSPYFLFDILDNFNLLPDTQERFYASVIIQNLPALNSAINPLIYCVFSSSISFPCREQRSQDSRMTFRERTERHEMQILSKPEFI
PNC inhibitor: perinucleolar compartment assembly inhibition. PC3M PTB-GFP, PNC prevalence imaging, 16 h; stronger effect = lower value. 3.1% of 140,000 active. AID 2417. activity change (PNC), negative = inhibition, % at 10 µM;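 active = readout at or below -70, meaning at least 70% loss of cells showing the perinucleolar compartment, a nuclear body marking cancer cells; inconclusive = readout between -30 and a set limit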;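 note: plate controls were DMSO wells for no effect and camptothecin positive control wells for full effect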
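Read-out is percentage of cells bearing a perinucleolar compartment, from automated 20x imaging of fixed, Hoechst-stained PC3M PTB-GFP cells. Cells were seeded 4 h, then exposed 16 h to compound (23 nl of library stock) in duplicate plates.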
HTT aggregate: inhibitors of mutant huntingtin aggregate formation in PC12 cells. PC12 HttQ103-GFP aggregates, Acumen cytometry, 40 h. Potency, µM (highest dose often 46.1 µM), for the others: top-dose activity change, negative = inhibition, hits mostly inhibitors. 1.1% of 220,000 active. AID 1688; note: potency is the fitted concentration of half-maximal effect; % is set by controls: 0 for no effect and ±100 for the full control effect; nearly all actives have a fitted effect of over 60% in size
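Using laser scanning cytometry, GFP-positive aggregates were counted after lysis of PC12 cells induced with 100 nM tebufenozide to express HTT exon 1 Q103–GFP. Compounds were tested in titration.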
12-hLO inh: inhibitors of human 12-lipoxygenase (ALOX12); P18054; purified 12-hLO, xylenol orange hydroperoxide absorbance; Potency, µM (top dose mostly 57.1 µM), for the others: at the top dose activity change, negative = inhibition, usual class: inhibitors; 0.12% of 150,000 active; note: potency is the fitted concentration of half-maximal effect; % is set by controls: 0 for no effect and ±100 for the full control effect; nearly all actives have a fitted effect of over 55% in size
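Hydroperoxide output read as Fe(III)-xylenol orange absorbance, 573-to-405 nm ratio, after 30 min reaction with 40 uM arachidonic acid. Enzyme: 150 nM purified human 12hLO, 15 min compound preincubation; 25 mM Hepes pH 7.0, room temperature.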
HTT ATP protect: Huntington cell model cytoprotection by ATP luminescence | PC12 HTT-Q103 induced, cytoprotection, ATP luminescence, 40 h | Potency, µM (series often up to 56.4 µM), without a hit: cytoprotection (ATP increase), usual class: activators | 0.14% of 230,000 active; note: potency is the fitted concentration of half-maximal effect; % of control where 0% means no effect; nearly all actives have a fitted effect of over 45% in size
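PC12 cells with ecdysone-inducible HTT exon 1 Q103-GFP, induced with 100 nM tebufenozide and co-treated with library compounds in a dose series (1536-well, 1500 cells/well). Cytoprotection read as ATP content by ATPlite luminescence.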
Starred values were filed as active, the others as inactive; [ ] = dose if it differs, or a comment. Unless noted, calls come from the whole dose curve; as a rule, active = well fitted curve in the direction sought with a large enough effect; inconclusive = small, poorly fitted or top-dose-only effect, or another doubt; inactive = no such curve, though single readings can be large; an effect the other way counts as inactive or inconclusive.

For Cc1ccc(S(=O)(=O)Nc2cc3c(cc2N2CCOCC2)n(C)c(=O)n3C)cc1 the results were IMPase inh -6.
For CCCn1c(-c2ccc(F)cc2)nc2c(N3CCN(CCC(=O)OCC)CC3)nc(C)nc21 the results were 12-hLO inh 2% and HTT ATP protect -40%.
For O=C(CCC(=O)N/N=C/c1ccccc1O)NCc1ccccc1 the results were NPSR antag 4%, PNC inhibitor -18, HTT aggregate 10µM*, 12-hLO inh 1% and HTT ATP protect 4%[10 µM].
CC1CCCCN1S(=O)(=O)c1ccc(S(=O)(=O)N2CCN(c3ccc(F)cc3)CC2)cc1 (stereo not drawn) was read as IMPase inh -4, NPSR antag -3%[46.1 µM], PNC inhibitor -114*, HTT aggregate -15%, 12-hLO inh -4% and HTT ATP protect -25%[10 µM].
CCc1nnc(NC(=O)CSc2nnc3ncccn23)s1 was read as IMPase inh -10[1.84 µM], NPSR antag 6%[46.1 µM], PNC inhibitor -82*, HTT aggregate 14%, 12-hLO inh 1% and HTT ATP protect 6%[10 µM].
For O=C(COC(=O)/C=C/c1ccc(Cl)cc1)NCCN1C(=O)CSC1=O the results were NPSR antag 1%, HTT aggregate 0% and HTT ATP protect -37%.
`O=c1[nH]ncc2c3ccccc3n(Cc3ccccc3)c12` gave IMPase inh 0, NPSR antag 5%[46.1 µM], PNC inhibitor 67, HTT aggregate -11%, 12-hLO inh -2% and HTT ATP protect 6%.
Cc1ccc2oc(-c3cccc(NC(=S)NC(=O)/C=C/c4ccco4)c3)nc2c1 was read as IMPase inh -3, NPSR antag 2.5µM*, PNC inhibitor -15, HTT aggregate inconclusive, 12-hLO inh inconclusive and HTT ATP protect -44%.
O=C(Cc1cccs1)NCCSc1c(-c2ccc(Cl)cc2)[nH]c2ccccc12 was read as NPSR antag 10µM*, PNC inhibitor 27, HTT aggregate 22µM* and 12-hLO inh -7%.
For Cc1cccc2sc(NC(=O)CN(C)S(=O)(=O)c3cccs3)nc12 the results were IMPase inh 1, NPSR antag inconclusive, PNC inhibitor -17, HTT aggregate 16µM*, 12-hLO inh -12% and HTT ATP protect -15%.
`CN(C)CCNc1ncnc2c1sc1nc(-c3ccccc3)c3c(c12)CCCC3` gave NPSR antag -58%, HTT aggregate inconclusive and HTT ATP protect -94%[10 µM].
Screening COc1ccc(NC(=O)c2sc3nc(C)c(C(=O)Nc4ccc(C)cc4C)c(-c4cccs4)c3c2N)cc1 returned IMPase inh 1.
Screening O=C(NCCCNc1ccc(C(F)(F)F)cc1[N+](=O)[O-])c1ccc(Cl)cc1 returned IMPase inh inconclusive, NPSR antag -24%[46.1 µM], PNC inhibitor 1, HTT aggregate 11µM*, 12-hLO inh -16% and HTT ATP protect -33%.
Screening Fc1cccc(CSc2ncnc3c2ncn3[C@H]2CCCS2)c1 returned 12-hLO inh -3%[11.4 µM] and HTT ATP protect -9%[10 µM].
Screening Cc1ccccc1NC(=O)C1CCN(c2cc(-c3ccccc3)nc3ncnn23)CC1 returned IMPase inh -9, NPSR antag -15%, PNC inhibitor -114*, HTT aggregate 10%, 12-hLO inh 2% and HTT ATP protect -9%[10 µM].
For CCN(CC)Cc1c(O)ccc2c(-c3ccccc3)cc(=O)oc12 the results were IMPase inh -12, NPSR antag 3%[46.1 µM], PNC inhibitor -118*, HTT aggregate -31%, 12-hLO inh -2% and HTT ATP protect -1%.
Screening CS(=O)(=O)Nc1ccc(C(=O)Nc2ccc3c(c2)OCO3)cc1 returned NPSR antag -3%, HTT aggregate 1% and HTT ATP protect -68%.
For CC(=O)c1sc2nc(C)cc(C)c2c1N the results were IMPase inh 5[1.84 µM], NPSR antag -6%[46.1 µM], PNC inhibitor 9, HTT aggregate inconclusive, 12-hLO inh -4% and HTT ATP protect 4%[10 µM].
`CCOc1ccc(-c2nnn(CC(=O)NCc3ccco3)n2)cc1OCC` gave IMPase inh -14, NPSR antag 6%[46.1 µM], PNC inhibitor -100*, HTT aggregate 3%, 12-hLO inh 5% and HTT ATP protect 21%[10 µM].
Screening CCCc1[nH]nc2c1C(c1cn[nH]c1-c1ccc(F)cc1)C(C#N)=C(N)O2 (stereo not drawn) returned IMPase inh 17, NPSR antag 4%, PNC inhibitor -2, HTT aggregate 11µM*, 12-hLO inh -7% and HTT ATP protect 0%[1.9 µM].
`COc1ccc(CNc2ncncc2-c2c(C)noc2C)c(OC)c1` gave HTT ATP protect 9%.
Cc1ccc(-c2cc(-c3ccc(F)cc3)c(C#N)c(N)n2)o1 was read as NPSR antag -26%, PNC inhibitor -6, HTT aggregate inconclusive and 12-hLO inh inconclusive.
For CC(=O)CSc1nnc2cc(C)c3ccccc3n12 the results were NPSR antag 3%, HTT aggregate 18% and HTT ATP protect -4%[10 µM].
`COc1cc2c(-c3cc(Br)ccc3O)nc3c(c(C)nn3-c3ccccc3)c2cc1OC` gave IMPase inh -8.
Brc1ccc2ncnc(NCc3ccccc3)c2c1 was read as IMPase inh inconclusive, NPSR antag -6%[46.1 µM], PNC inhibitor 6, HTT aggregate 2.2µM*, 12-hLO inh -2% and HTT ATP protect 22%.
`N#CCSc1nc(Nc2ccc3c(c2)OCO3)c2ccccc2n1` gave IMPase inh 7, NPSR antag -22%[46.1 µM], PNC inhibitor 15, HTT aggregate 25µM*, 12-hLO inh -16% and HTT ATP protect -36%.
CCCCc1c(C)nc(N)[nH]c1=O was read as IMPase inh inconclusive, NPSR antag 9%[46.1 µM], PNC inhibitor 10, HTT aggregate 12%, 12-hLO inh 6% and HTT ATP protect -6%.
Screening CN(Cc1ccccc1)c1ncnc(N)c1[N+](=O)[O-] returned NPSR antag 16%, HTT aggregate -32%[9.22 µM] and HTT ATP protect -11%[10 µM].
CCn1ccc(=N)cc1 was read as IMPase inh 3, NPSR antag 4%[46.1 µM], PNC inhibitor inconclusive, HTT aggregate 7%, 12-hLO inh 9% and HTT ATP protect -15%[0.074 µM].
For CN(C)CCOC(=O)[C@@H](c1ccccc1)C1(O)CCCC1 the results were IMPase inh 21[20.6 µM], HTT aggregate 1%, 12-hLO inh 6%[25.6 µM] and HTT ATP protect 5.6µM*.

Bioassay records deposited in PubChem BioAssay by National Center for Advancing Translational Sciences (NCATS).
